# Experimental data published in PubChem BioAssay (NCATS).
# Results filed as inconclusive are left out. A number with no mark means an inactive call. Calls come from the whole dose curve; as a rule, active = well fitted curve in the direction sought with a large enough effect in the signal ratio, with a control signal flat (not every such curve was filed as active); inconclusive = small, poorly fitted or top-dose-only effect, or effect the other way, or a change in a side signal; inactive = no such curve, though single readings can be large or run the other way; the % refers to the signal ratio.
# Biological target: Tyrosine-protein phosphatase non-receptor type substrate 1 (Homo sapiens) + Leukocyte surface antigen CD47 (Homo sapiens) (UniProt P78324+Q08722)
# Sequence (P78324 whole entry, looked up): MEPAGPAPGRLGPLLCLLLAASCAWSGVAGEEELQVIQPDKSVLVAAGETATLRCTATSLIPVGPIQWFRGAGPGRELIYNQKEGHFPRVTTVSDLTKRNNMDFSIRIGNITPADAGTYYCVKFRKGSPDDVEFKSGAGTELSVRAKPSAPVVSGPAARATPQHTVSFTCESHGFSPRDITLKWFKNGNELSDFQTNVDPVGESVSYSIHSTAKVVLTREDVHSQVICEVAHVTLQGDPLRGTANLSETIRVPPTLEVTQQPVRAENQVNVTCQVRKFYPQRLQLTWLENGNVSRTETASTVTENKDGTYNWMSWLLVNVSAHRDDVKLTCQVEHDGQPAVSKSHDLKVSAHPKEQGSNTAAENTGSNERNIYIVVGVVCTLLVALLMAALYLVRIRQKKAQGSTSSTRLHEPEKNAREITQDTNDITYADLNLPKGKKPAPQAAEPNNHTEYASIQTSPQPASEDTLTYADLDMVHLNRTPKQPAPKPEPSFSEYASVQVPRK
# Sequence (Q08722 whole entry, looked up): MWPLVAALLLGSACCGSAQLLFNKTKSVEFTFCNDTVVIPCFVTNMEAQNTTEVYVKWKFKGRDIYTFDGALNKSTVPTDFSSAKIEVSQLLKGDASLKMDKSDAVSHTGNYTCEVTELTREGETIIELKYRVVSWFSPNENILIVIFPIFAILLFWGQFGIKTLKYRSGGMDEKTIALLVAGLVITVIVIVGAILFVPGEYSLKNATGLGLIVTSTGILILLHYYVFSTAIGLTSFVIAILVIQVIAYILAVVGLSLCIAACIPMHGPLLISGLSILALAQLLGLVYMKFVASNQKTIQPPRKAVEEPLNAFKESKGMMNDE
# Assay: CD47-SIRPalpha protein protein interaction - LANCE assay qHTS validation (AID 1347057); note: 0% is about no effect
# Conditions: Recombinant CD47-His / biotin-SIRPalpha, TR-FRET ratio; series mostly up to 38.3 µM; activity change, negative = inhibition: at the top concentration
# Excerpt: SIRPalpha is a myeloid cell expressed immunomodulatory receptor that binds the tumor expressed immune checkpoint CD47. Therapeutic disruption of this interaction leads to immune-mediated tumor rejection. This assay was used to quantitate CD47-SIRPalpha binding biochemically and evaluate chemical libraries for novel CD47-SIRPalpha inhibitors. To recapitulate the biological interaction of CD47 and SIRPalpha, we designed expression constructs to produce their recombinant, soluble, extracellular interaction domains. CD47 was produced with an N-terminal 6His tag. SIRPalpha was produced with an N-terminal Avi-Tag for site-specific biotin incorporation. The CD47-SIRPalpha interaction was measured by TR-FRET using affinity tag linked reagents (anti-6His-Eu donor and streptavidin-APC acceptor). SIRPalpha without biotin incorporation was used as a positive control inhibitor.
# PROTOCOL TABLE (as described by Miller, T. et al. 2019)
# SEQUENCE No. (e.g., 1, 2, 3, etc.); […] (e.g., Cells, Incubation, Reagent, etc.); VALUE and DESCRIPTION.
# 1a. Reagent. 3 uL CD47-His (12.5 nM) and Anti-His Eu Donor reagent (3 nM) added to respective wells in Assay buffer; white/solid bottom high base, med bind 1536-well plates (Greiner 789075)
# 1b. Reagent. 2 uL Assay buffer negative control for background fluorescence
# 2. Reagent. 23 nL library compounds (7-pt, 1:4 intraplate titration series) or DMSO control transferred by Pin Tool
# 3. Centrifuge. Centrifuge plate for 30 s at 1000 RPM
# 4. Incubation.#Incubate reagents at room temperature for 30 min, protected from light
# 5. Reagent. 2 uL SIRPalpha-biotin (100 nM) in Assay buffer
# 6. Incubation.#Incubate reagents at room temperature for 30 min, protected from light
# 7. Reagent. 1 uL SAV-APC (26 nM) acceptor reagent added to respective wells
# 8. Centrifuge. Centrifuge plate for 30 s at 1000 RPM
# 9. Incubation. Incubate reagents at room temperature for 30 min, protected from light
# 10. Detector. Measure Top TR-FRET on EnVision (Eu/APC filter set); calculate ratio Ch1/Ch2
# 1. Assay buffer composition.#Phosphate buffered saline (PBS; 10 mM Phosphate, 137 mM NaCl, and 2.7 mM KCl; pH 7.4), 0.05% IGEPAL CA-630
# 2. 23nL of […] library compounds (7 plates) or DMSO vehicle control transferred to 9 Greiner white/solid bottom high base, TC plates in 7 interplate 1:5 titrations (see Yasgar, A. et al. 2008) with Pintool. Two of the 9 plates are DMSO-only in compound field at beginning and end of compound library-treated plates.
# 10. Detector settings#Mirror = LANCE/DELFIA Dual Enh; Ex. Filter = UV2[TRF] 320; Em. Filter = APC 665; 2nd Em. Filter = Europium 615; Measurement h = 6.5; Ex. light (%) = 100; Delay = 60 us; Window t = 100 us; No. Seq. windows = 1; Time between flashes = 2000us; No. of flashes = 100; No. of flashes for 2nd detector = 100; Calculation: "Ratio Ch1/Ch2"
row,SMILES,"activity change, negative = inhibition [%]"
1,CN(C)C(=O)Oc1ccc[n+](C)c1,-0.396
2,Cc1nnc(SCC2=C(C(=O)O)N3C(=O)[C@@H](NC(=O)Cn4cnnn4)[C@H]3SC2)s1,1.84
3,CNCCC(Oc1ccccc1OC)c1ccccc1 (stereo not given),1.28
4,CC(C)(Oc1ccc(CCNC(=O)c2ccc(Cl)cc2)cc1)C(=O)O,1.98
5,CCN1CCC[C@H]1CNC(=O)c1c(O)c(Cl)cc(Cl)c1OC,0.089
6,C[C@]12CC[C@@H]3c4ccc(O)cc4C[C@@H](CCCCCCCCCS(=O)CCCC(F)(F)C(F)(F)F)[C@H]3[C@@H]1CC[C@@H]2O (stereo not given in full),0.409
7,CCOC(=O)C1=C(C)NC(C)=C(C(=O)OC)C1c1cccc(Cl)c1Cl (stereo not given),0.603
8,Fc1ccc(C(c2ccc(F)cc2)N2CCN(C/C=C/c3ccccc3)CC2)cc1,0.308
9,CCN(CC)CCCN(c1ccccc1)C1Cc2ccccc2C1,0.352
10,CCNC(=O)N1CCN(CCCC(c2ccc(F)cc2)c2ccc(F)cc2)CC1,-0.122
11,COC(=O)C1=C(C)NC(C)=C(C(=O)OCCN(C)Cc2ccccc2)C1c1cccc([N+](=O)[O-])c1 (stereo not given),2.3
12,O=C1CC2(CCCC2)CC(=O)N1CCCCN1CCN(c2ncccn2)CC1,1.23
13,CCN1CCc2nc(N)oc2CC1,1.43
14,Cc1nc2sccn2c(=O)c1CCN1CCC(=C(c2ccc(F)cc2)c2ccc(F)cc2)CC1,1.45
15,CCCN(CCC)CCc1cccc2c1CC(=O)N2,1.14
16,O=C(CCCN1CCC(O)(c2cccc(C(F)(F)F)c2)CC1)c1ccc(F)cc1,0.835
17,CCCCCCCC/C=C\CCCCCCCC(=O)NCc1ccc(O)c(OC)c1,1.24
18,FC(F)(F)c1ccccc1-n1ccnc1,1.19
19,Cc1ccc(/C(=C\CN2CCCC2)c2ccccn2)cc1,1.25
20,Nc1c2c(nc3ccccc13)CCCC2O (stereo not given),1.51

row,SMILES,"activity change, negative = inhibition [%]"
1,C[C@@H](O)[C@H]1C(=O)N2C(C(=O)O)=C(SCCN=CN)C[C@H]12,3.25
2,Cc1ccc(S(=O)(=O)NC(=O)NN2CCCCCC2)cc1,1.89
3,CN=C(NC#N)NCCSCc1nc[nH]c1C,-0.308
4,OCCN1CCN(CCCN2c3ccccc3C=Cc3ccccc32)CC1,0.132
5,COCCOC(=O)C1=C(C)NC(C)=C(C(=O)OC(C)C)C1c1cccc([N+](=O)[O-])c1 (stereo not given),2.29
6,NC(N)=N/N=C/c1c(Cl)cccc1Cl,1.07
7,NCCCNCCSP(=O)(O)O,-0.165
8,NC(=O)c1ncn([C@@H]2O[C@H](CO)[C@@H](O)[C@H]2O)c1O,0.875
9,CCCCNc1ccc(C(=O)OCCN(C)C)cc1,1.63
10,COCC(=O)O[C@]1(CCN(C)CCCc2nc3ccccc3[nH]2)CCc2cc(F)ccc2[C@@H]1C(C)C,2.51
11,C(=C\c1ccccc1)/CN1CCN(C(c2ccccc2)c2ccccc2)CC1,1.54
12,C[N+](C)(C)CCCCCCCCCC[N+](C)(C)C,1.8
13,CCO/C([O-])=N/c1c[n+](N2CCOCC2)no1,2.39
14,CN/C(=C\[N+](=O)[O-])NCCSCc1ccc(CN(C)C)o1,2.32
15,Cc1cc(C)c(/C=C2\C(=O)Nc3ccccc32)[nH]1,-0.0226
16,CN1C[C@H](C(=O)N[C@]2(C)O[C@@]3(O)[C@@H]4CCCN4C(=O)[C@H](Cc4ccccc4)N3C2=O)C[C@@H]2c3cccc4[nH]cc(c34)C[C@H]21,-0.265
17,CCn1ccnc1CC1COc2ccccc2O1 (stereo not given),2.29
18,CCN(CC)CCNC(=O)c1ccc(NC(C)=O)cc1,-3.32
19,Cc1nc2ccccn2c(=O)c1CCN1CCC(C(=O)c2ccc(F)cc2)CC1,0.927
20,COc1ccc([C@@H]2Sc3ccccc3N(CCN(C)C)C(=O)[C@@H]2OC(C)=O)cc1,-1.1
